# Laboratory results as given in PubChem BioAssay (NCATS).
# Inconclusive results are not listed. Unmarked numbers belong to inactive results. Activity calls are given as the source filed them. Calls come from the whole dose curve; as a rule, active = well fitted curve in the direction sought with a large enough effect; inconclusive = small, poorly fitted or top-dose-only effect, or another doubt; inactive = no such curve, though single readings can be large; an effect the other way counts as inactive or inconclusive.
# Assays:
# [1] = BET inhibitor-based combinations targeting novel dependencies in MECOM-rearranged (r) AML: SET-2 cell line (AID 2202231); conditions: SET-2 AML cells viability, CellTiter-Glo luminescence, 48 h; viability: active compounds read low, concentration not given here; note: nearly all actives have a fitted effect of over 35% in size;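 for viability: plate controls were DMSO treated cells for no effect and wells without cells for full effect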
# Outline: (§1)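 Each compound was tested at eleven concentrations on cells seeded at 500/well. After two days' incubation, ATP-based luminescence reported viability; responses relative to DMSO and blank wells yielded AUC and cell-line-centred Z-AUC.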
# [2] = BET inhibitor-based combinations targeting novel dependencies in MECOM-rearranged (r) AML: OCI-AML3 cell line (AID 2202232); conditions: Potency: OCI-AML3 viability; note: nearly all actives have a fitted effect of over 35% in size
# Outline: as §1
# [3] = BET inhibitor-based combinations targeting novel dependencies in MECOM-rearranged (r) AML: MV-4-11 cell line (AID 2202233); note: nearly all actives have a fitted effect of over 45% in size
# Outline: (§2)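 First, 500 cells per well were seeded; next, drugs were pinned as 11-point doses; then plates sat 48 hr in the incubator; finally CellTiter-Glo was added and luminescence read, with AUC and Z-AUC computed.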
# [4] = BET inhibitor-based combinations targeting novel dependencies in MECOM-rearranged (r) AML: HNT-34 cell line (AID 2202234); note: nearly all actives have a fitted effect of over 35% in size
# Outline: as §2
# [5] = BET inhibitor-based combinations targeting novel dependencies in MECOM-rearranged (r) AML: UCSD-AML1 cell line (AID 2202235); note: nearly all actives have a fitted effect of over 40% in size
# Outline: as §2
# [6] = BET inhibitor-based combinations targeting novel dependencies in MECOM-rearranged (r) AML: AML-191 cell line (AID 2202236; note: nearly all actives have a fitted effect of over 35% in size)
# Outline: as §1
# [7] = BET inhibitor-based combinations targeting novel dependencies in MECOM-rearranged (r) AML: AML-194 cell line (AID 2202237; note: nearly all actives have a fitted effect of over 40% in size)
# Outline: as §1
# Potency is the fitted concentration of half-maximal effect.
Structure (SMILES),viability [1] [%],Potency [2],Potency [3],Potency [4],Potency [5],Potency [6],Potency [7],Potency [1]
CC(C)(O)[C@H]1CC[C@@](C)([C@H]2[C@@H](O)C[C@@]3(C)[C@@H]4C[C@H](O[C@@H]5O[C@H](CO)[C@@H](O)[C@H](O)[C@H]5O)[C@H]5C(C)(C)[C@@H](O[C@@H]6OC[C@@H](O)[C@H](O)[C@H]6O)CC[C@@]56C[C@@]46CC[C@]23C)O1,118,inactive,inactive,inactive,inactive,inactive,inactive,–
C[C@H](CCC(=O)O)[C@H]1CC[C@H]2[C@@H]3[C@@H](O)C[C@@H]4C[C@H](O)CC[C@]4(C)[C@H]3CC[C@]12C,111,inactive,inactive,inactive,inactive,inactive,inactive,–
Cc1c(CN2CCC(Nc3ncnc4sc(CC(F)(F)F)cc34)CC2)ccc2c1cc(C#N)n2Cc1cn[nH]c1,–,13200 nM (active),3320 nM (active),16600 nM (active),16600 nM (active),18600 nM (active),20900 nM (active),3320 nM (active)
CC(=NNC(=O)c1cccc(S(=O)(=O)N2CCOCC2)c1)c1cc(Cl)ccc1O,–,5250 nM (active),7420 nM (active),2630 nM (active),5250 nM (active),2090 nM (active),4680 nM (active),6610 nM (active)
CS(=O)(=O)Nc1cc2occ(NC=O)c(=O)c2cc1Oc1ccccc1,101,inactive,inactive,inactive,inactive,inactive,inactive,–
CCCc1cc(C(=O)N[C@H](Cc2ccc(-c3cccc(OC(F)(F)F)c3)nc2)C(=O)N[C@@H]2CCNC2)sc1C,–,20900 nM (active),9340 nM (active),11800 nM (active),10500 nM (active),16600 nM (active),14800 nM (active),20900 nM (active)
CCN[C@H]1C[C@H](C)S(=O)(=O)c2sc(S(N)(=O)=O)cc21,114,inactive,inactive,inactive,inactive,inactive,inactive,–
C=CC(=O)N1CC/C(=C\c2ccc(F)c([N+](=O)[O-])c2)C(=O)/C(=C/c2ccc(F)c([N+](=O)[O-])c2)C1,–,52.5 nM (active),59 nM (active),186 nM (active),166 nM (active),209 nM (active),372 nM (active),148 nM (active)
CC(C)C(N)C(=O)OCC(CO)OCn1cnc2c(=O)[nH]c(N)nc21 (configuration not stated),87,inactive,inactive,inactive,inactive,inactive,inactive,–
CC(C)OC(=O)[C@H](C)N[P@](=O)(OC[C@H]1O[C@@H](n2ccc(=O)[nH]c2=O)[C@](C)(F)[C@@H]1O)Oc1ccccc1,107,inactive,inactive,inactive,inactive,inactive,inactive,–
O=C(/C=C/c1ccc(CN(CCO)CCc2c[nH]c3ccccc23)cc1)NO,–,132 nM (active),93.4 nM (active),148 nM (active),132 nM (active),148 nM (active),332 nM (active),166 nM (active)
CC(C)[C@H]1C(=O)N[C@@H](CCCN=C(N)N)C(=O)NCC(=O)N[C@@H](CC(=O)O)C(=O)N[C@H](Cc2ccccc2)C(=O)N1C,124,inactive,inactive,inactive,inactive,inactive,inactive,–
CCC[C@@H]1C[C@@H](C(=O)N[C@@H]([C@H]2O[C@H](SC)[C@H](O)[C@@H](O)[C@H]2O)[C@H](C)Cl)N(C)C1,110,inactive,inactive,inactive,inactive,inactive,inactive,–
CCC(C(=O)O)C1CCC(C)C(C(C)C(O)C(C)C(=O)C(CC)C2OC3(C=CC(O)[C@@]4(CC[C@](C)(C5CC[C@@](O)(CC)C(C)O5)O4)O3)C(C)CC2C)O1 (some centres not stated),–,1480 nM (active),1660 nM (active),525 nM (active),13200 nM (active),2350 nM (active),1180 nM (active),5250 nM (active)
COc1cc(NS(C)(=O)=O)ccc1Nc1c2ccccc2nc2ccccc12,–,372 nM (active),66.1 nM (active),372 nM (active),417 nM (active),742 nM (active),742 nM (active),2090 nM (active)
COc1ccnc2[nH]cc(C(=O)C(=O)N3CCN(C(=O)c4ccccc4)C[C@H]3C)c12,113,inactive,inactive,inactive,inactive,inactive,inactive,–
CC(C)(C)C(=O)N1N=CC[C@H]1c1ccccc1,112,inactive,inactive,inactive,inactive,inactive,inactive,–
Cc1ncsc1-c1ccc([C@H](C)NC(=O)[C@@H]2C[C@@H](O)CN2C(=O)[C@@H](NC(=O)COCCCOCCNC(=O)C[C@@H]2N=C(c3ccc(Cl)cc3)c3c(sc(C)c3C)-n3c(C)nnc32)C(C)(C)C)cc1,–,9.3 nM (active),4.7 nM (active),29.5 nM (active),83.3 nM (active),209 nM (active),186 nM (active),3720 nM (active)

Structure (SMILES),viability [1] [%],Potency [2],Potency [3],Potency [4],Potency [5],Potency [6],Potency [7],Potency [1]
N#Cc1ccc(C(c2ccc(C#N)cc2)n2cncn2)cc1,96.2,inactive,inactive,inactive,inactive,inactive,inactive,–
CCN(CC)CCNc1ccc(C)c2sc3ccccc3c(=O)c12,–,14800 nM (active),7420 nM (active),16600 nM (active),16600 nM (active),16600 nM (active),16600 nM (active),18600 nM (active)
CCOC(=O)CCNc1cc(N2CCc3ccccc3CC2)nc(-c2ccccn2)n1,–,14800 nM (active),8330 nM (active),2350 nM (active),3320 nM (active),2950 nM (active),2950 nM (active),3720 nM (active)
CC(C)(NS(=O)(=O)c1ccc2c(Cl)cnc(N=C(N)N)c2c1)C(=O)O,117,inactive,inactive,inactive,inactive,inactive,inactive,–
N=C(N)c1ccc(OCCCCCOc2ccc(C(=N)N)cc2)cc1,–,8330 nM (active),13200 nM (active),26300 nM (active),23500 nM (active),18600 nM (active),20900 nM (active),20900 nM (active)
O=C(NO)c1ccc(C2=Nc3ccccc3Oc3ccccc32)cc1,–,5250 nM (active),1860 nM (active),3720 nM (active),4170 nM (active),3320 nM (active),4680 nM (active),2950 nM (active)
C=CC(=O)N1CCc2ccc(-n3c(=O)ccc4cnc5ccc(-c6cnn(C)c6)cc5c43)cc21,–,363 nM (active),288 nM (active),407 nM (active),229 nM (active),812 nM (active),574 nM (active),456 nM (active)
Nc1ccn([C@@H]2O[C@H](CO)[C@@H](O)C2O)c(=O)n1 (some centres not stated),–,3320 nM (active),833 nM (active),74.2 nM (active),29.5 nM (active),74.2 nM (active),52.5 nM (active),332 nM (active)
CN(C)c1cc(NC(=O)CNC(C)(C)C)c(O)c2c1C[C@H]1C[C@H]3[C@H](N(C)C)C(=O)C(C(N)=O)=C(O)[C@]3(O)C(=O)C1=C2O,74.8,inactive,inactive,inactive,4680 nM (active),inactive,inactive,–
O=c1c(-c2ccc(O)cc2)coc2c([C@@H]3O[C@H](CO)[C@@H](O)[C@H](O)[C@H]3O)c(O)ccc12,113,inactive,inactive,inactive,inactive,inactive,inactive,–
CN(C)C(N)=NC(=N)N,120,inactive,inactive,inactive,inactive,inactive,inactive,–
Cc1cc(I)ccc1Nc1c(C(=O)NOCC2CC2)cc(F)c(F)c1F,–,1660 nM (active),16600 nM (active),14800 nM (active),5900 nM (active),16600 nM (active),20900 nM (active),20900 nM (active)
COc1cc(O)c2c(c1)C1OC1C[C@H](O)[C@H](O)C(=O)C=CC[C@H](C)OC2=O (some centres not stated),–,742 nM (active),132 nM (active),934 nM (active),1480 nM (active),1320 nM (active),1480 nM (active),5900 nM (active)
COC(=O)c1ccc([C@H]2c3[nH]c4ccccc4c3C[C@H](C(=O)OC)N2C(=O)CCl)cc1,–,105 nM (active),833 nM (active),93.4 nM (active),166 nM (active),132 nM (active),105 nM (active),93.4 nM (active)
O=C(/C=C/c1ccc2ccc(C(F)(F)F)cc2n1)c1ccncc1,–,1860 nM (active),1050 nM (active),1320 nM (active),1660 nM (active),1860 nM (active),2350 nM (active),2630 nM (active)
NC(=O)/C(=C/n1cnc(-c2cc(C(F)(F)F)cc(C(F)(F)F)c2)n1)c1cncnc1,–,742 nM (active),186 nM (active),742 nM (active),118 nM (active),263 nM (active),166 nM (active),590 nM (active)
C[C@H](NC(=O)CCC(F)(F)F)C(=O)N[C@@H]1C(=O)N(CCO)c2ncccc2-c2ccccc21,95.9,inactive,inactive,inactive,inactive,inactive,inactive,–
CC1(C)CC[C@]2(C(=O)O)CC[C@]3(C)C(=CC[C@@H]4[C@@]5(C)C[C@@H](O)[C@H](O)C(C)(C)[C@@H]5CC[C@]43C)[C@@H]2C1,102,inactive,inactive,inactive,inactive,inactive,inactive,–
